Shiga inhibitor: A qHTS for Small Molecule Inhibitors of Shiga Toxin. Vero cells, Shiga toxin protein synthesis inhibition reporter. inhibition, % at 38.7 µM. 290,000 tested, 9.2% active. AID 2315, 2010; in the data active = inhibition mostly above about 28%, no sharp cut-off; inactive = mostly below about 43%
Pf growth 96h: Primary qHTS for delayed death inhibitors of the malarial parasite plastid, 96 hour incubation; P. falciparum luciferase reporter growth, 96 h; Potency, µM (top dose mostly 28.7 µM), hits mostly inhibitors; 320,000 tested, 6.9% active; AID 504834, 2011
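Erythrocytes infected with luciferase-expressing P. falciparum were dispensed at 2% hematocrit and 0.05% parasitemia (final), then incubated with compounds 96 hours at 37 C in 5% CO2. Luminescence after detection reagent addition reported growth.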
Pf growth 48h: Primary qHTS for delayed death inhibitors of the malarial parasite plastid, 48 hour incubation; Potency, µM (series often up to 28.7 µM), hits mostly inhibitors; P. falciparum luciferase growth in erythrocytes, 48 h; 310,000 tested, 5.9% active
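Luciferase-expressing parasites in RBCs, 2% Hct / 0.1% parasitemia final; RPMI 1640 + 0.5% Albumax; 37 C, 5% CO2, one generation; luminescence read-out, lower signal = inhibition.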
Cycloheximide cs: Cycloheximide Counterscreen for Small Molecule Inhibitors of Shiga Toxin; 300,000 tested, 12% active; cell reporter, cycloheximide protein synthesis inhibition counterscreen; max response, %; in the data active = max response mostly above about 13%, no sharp cut-off; inactive = mostly below about 14%; note: read at 38.3 µM for the half of the compounds with a filed dose
Large screens that a line does not name were inactive. Most compounds without a hit are left out; they make up all but 21% or so of the library. Unless noted, calls come from the whole dose curve; as a rule, active = well fitted inhibition curve with a large enough effect; inconclusive = small, poorly fitted or top-dose-only effect, or another doubt; inactive = no such curve, though single readings can be large or run the other way.

O=C(OCC1CC(c2ccccc2Cl)=NO1)c1ccc(Br)cc1 (stereo not given)	Cycloheximide cs 19.9
COc1ccc2c(c1)C(=O)/C(=C/C=C/c1ccccc1)CC2	Shiga inhibitor active, Pf growth 96h 2.3µM, Pf growth 48h inconclusive, Cycloheximide cs 21
O=C(CSc1nnc2ccccn12)c1ccc2c(c1)OCCO2	Shiga inhibitor 37, Cycloheximide cs 25
COC(=O)c1ccccc1NC(=O)COC(=O)c1ccc(C)c(NC(=O)c2ccco2)c1	Pf growth 96h 2.3µM, Pf growth 48h 2.3µM
Cc1cc(NC(=O)c2ccc(C)o2)no1	Pf growth 96h inconclusive
COc1ccc(CCNC(=O)C(=O)NCC2OCCCN2S(=O)(=O)c2cc(C)ccc2C)cc1 (stereo not given)	Pf growth 96h 13.1µM, Pf growth 48h inconclusive
Cc1ccc(-c2csc(N3CCN(CCCn4c(-c5ccncc5)nc5ccccc54)CC3)n2)cc1	Pf growth 96h 2.6µM, Pf growth 48h inconclusive
COc1cc(CNc2nc3ccccc3[nH]2)cc(OC)c1OC	none
CCCCC(=O)Nc1nnc(C)s1	none
O=C(NC1CCCC1)C1CC(c2ccc(F)cc2)=NO1 (stereo not given)	Shiga inhibitor 69, Pf growth 96h inconclusive, Cycloheximide cs 42
Cc1ccc(-c2noc(CSc3nnc(Cc4cccs4)n3-c3ccccc3)n2)cc1	Pf growth 96h 4.65µM
COc1ccc(OC)c(CCNC(=O)C(=O)Nc2ccc3nc4n(c(=O)c3c2)CCCCC4)c1	Pf growth 48h 4.1µM
Cc1ccc(COn2c(-c3ccc(Cl)cc3)nc3ccc([N+](=O)[O-])cc32)cc1	Shiga inhibitor 105, Cycloheximide cs 49
COc1ccc(C2=CC(c3c(C)nn(-c4ccccc4)c3Cl)n3nnnc3N2)cc1OC (stereo not given)	Pf growth 96h inconclusive, Pf growth 48h 2.3µM
CC1=NN(c2ccc([N+](=O)[O-])cc2)C(=O)/C1=C\N(C)C	Pf growth 96h 7.38µM, Cycloheximide cs 22.0
COC(/C(=N/O)c1ccc(Cl)cc1)c1ccccc1 (stereo not given)	Shiga inhibitor 50, Pf growth 96h 2.3µM, Pf growth 48h 2.1µM, Cycloheximide cs 33
CC(=O)NC[C@@H]1CN(c2ccc(N3CCOCC3)c(F)c2)C(=O)O1	Pf growth 96h 15µM (no result: Shiga inhibitor, Cycloheximide cs)
CCN(Cc1ccc2c(c1)OCCO2)C(=O)CN1C(=O)NC2(CCc3ccccc32)C1=O (stereo not given)	Pf growth 96h inconclusive (no result: Shiga inhibitor, Cycloheximide cs)
CC(=O)SC(C)CC(=O)Nc1ccccc1 (stereo not given)	none
NC(=O)C1CCN(C2=C(Cl)C(=O)c3ccccc3C2=O)CC1	Pf growth 96h inconclusive, Pf growth 48h inconclusive
Cc1ccc(NC(=O)COC(=O)C2CC(=O)N(Cc3ccccc3)C2)cc1F (stereo not given)	none
CN(C)c1ccc(/C=c2\sc3n(c2=O)CCCN=3)cc1	Cycloheximide cs 25
CCOC(=O)c1c(C)n(-c2ccccc2)c2ccc(O)c(CN(C)C)c12	Pf growth 48h inconclusive
O=C(c1cccnc1)N1CCN(Cc2ccc3c(c2)OCO3)CC1	Pf growth 96h 4.1µM
O=C(NCc1nc2ccccc2[nH]1)C1=C[C@@H](c2csc3ccccc23)C[C@@H](OCc2ccc(CO)cc2)O1	Pf growth 96h 3.29µM, Pf growth 48h inconclusive
Cc1ccc(C(=O)NC2CCCCC2)cc1	Cycloheximide cs 31
CCC1CCCCN1CCCNC(=O)c1ccc2c(c1)N(Cc1c(F)cccc1Cl)C(=O)CS2 (stereo not given)	Pf growth 96h inconclusive, Pf growth 48h 13.1µM
Cc1cccc(CSC2=NN3CCCC(=O)N=C3S2)c1	Shiga inhibitor 56.4, Cycloheximide cs 43.0
CN1C(=O)[C@]23CC4=CC=C[C@H](O)[C@H]4N2C(=O)[C@@]1(CO)SS3	none (no result: Pf growth 96h, Pf growth 48h)
Cc1ccc(Nc2nc(N)nc(CSc3nc4ccccc4s3)n2)cc1	Shiga inhibitor 37, Cycloheximide cs 37
CC(OC(=O)c1ccc2c(c1)OCO2)C(=O)NC1CCCCC1C (stereo not given)	none (no result: Shiga inhibitor, Cycloheximide cs)
O=C(Oc1ccccc1N1C(=O)CCC1=O)c1ccco1	Pf growth 96h 9.3µM
CC1(C)SC2[C@@H](N=CN3CCCCCC3)C(=O)N2[C@H]1C(=O)O (stereo not given in full)	Pf growth 96h 17µM, Pf growth 48h inconclusive (no result: Shiga inhibitor, Cycloheximide cs)
NS(=O)(=O)c1ccc(N=Nc2c(O)[nH]c(=S)[nH]c2=O)cc1	Pf growth 96h inconclusive, Pf growth 48h inconclusive
CCCCCc1nc2c(c(=O)c3ccccc3n2C)c(=O)n1Cc1ccc(OC)cc1	Pf growth 96h inconclusive, Pf growth 48h inconclusive
N#CCCCC#Cc1ccc2c(c1)COc1c3ccccc3nn1-2	none (no result: Shiga inhibitor, Cycloheximide cs)
Cc1nnc(SCC(=O)NC2CC2)n1-c1ccccc1	Pf growth 96h 4.7µM
CCNC(=S)Nc1ccc(Cc2nc3ccccc3[nH]2)cc1	none
COc1ccccc1CNc1nc(C)c(C(C)=O)s1	Shiga inhibitor 61.3, Cycloheximide cs 43.4
O=[N+]([O-])c1ccccc1S(=O)(=O)N1CCN(c2ccc(F)cc2)CC1	Pf growth 96h inconclusive
CCOC(=O)/C(=N\Nc1ccccc1[N+](=O)[O-])c1csc(N)n1	Cycloheximide cs 21
CC1Cc2cc(S(=O)(=O)N3CCN(c4ccccc4F)CC3)ccc2N1C(=O)C1CC1 (stereo not given)	Pf growth 96h inconclusive
O=C(CSc1nnc2c(n1)[nH]c1ccccc12)NCc1ccccc1F	Pf growth 96h inconclusive
COc1ccc(-n2ccc3ccccc32)cc1	Cycloheximide cs 25
O=C1CCCC(O)=C1C=Nc1cccc(C(F)(F)F)c1	none
CCc1cc(=O)oc2cc(C)cc(OC(C)C(=O)NCc3ccccn3)c12 (stereo not given)	Pf growth 96h 2.08µM, Pf growth 48h 3.7µM
O=C1CC(NNc2ccccc2)C(=O)N1c1ccc(N2CCCCC2)cc1 (stereo not given)	none
Cn1nccc1C(=O)OCC(=O)Nc1ccccc1	none
CCOc1cc(C2NC(=O)NC(C)=C2C(=O)OCC2CCCCC2)ccc1O (stereo not given)	Pf growth 48h inconclusive
O=C(N/N=C/c1cccnc1)c1ccccc1OCc1cccc(Br)c1	Pf growth 48h inconclusive
COc1ccc(/C=C/C(=O)NC2CCCCCC2)cc1S(=O)(=O)N1CCOCC1	Pf growth 96h 9.28µM, Pf growth 48h inconclusive, Cycloheximide cs 19.3
CC(NC(=O)c1cc(COc2c(F)cccc2F)on1)c1cnn(-c2ccccc2)c1 (stereo not given)	Shiga inhibitor 75.6, Pf growth 96h inconclusive, Cycloheximide cs 25.1
O=C(CSc1nnc(COc2ccccc2)n1Cc1ccco1)c1ccc(F)cc1	Pf growth 96h 13µM, Pf growth 48h 12µM, Cycloheximide cs 37
COc1cccc(NC(=O)Cn2cc(C#N)c3ccccc32)c1	Pf growth 48h 15µM
CN(C)C=NC1=NN(c2cccc(C(F)(F)F)c2)CC1	Shiga inhibitor 43, Pf growth 96h inconclusive, Cycloheximide cs 43
CCC(C)n1ncn(-c2ccc(N3CCN(c4ccc(OCC5COC(Cn6cncn6)(c6ccc(Cl)cc6Cl)O5)cc4)CC3)cc2)c1=O (stereo not given)	Pf growth 48h 3.4µM
